In the supplement of paper PMC8773631:
Structures can show the parent of a compound that is named as a salt. ± gives the uncertainty stated by the source.

Test system: NCC-MFS5-C1
Test: cell viability relative to DMSO control; higher = less growth inhibition
Details: 10 µM; treatment time: 3 days
Description: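 NCC-MFS5-C1 myxofibrosarcoma cells (1x10^4 per well, 384-well) were treated on day 2 with 10 µM of each drug. On day 5, viability was read by CCK-8 absorbance at 450 nm and normalised to the DMSO control (%), n = 2.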

Row | SMILES | cell viability [%]
1 | O=C(c1ccc(OCCN2CCCCC2)cc1)c1c(-c2ccc(O)cc2)sc2cc(O)ccc12 [Raloxifene HCl] | 85 ± 1
2 | COc1cc2nccc(Oc3ccc(NC(=O)C4(C(=O)Nc5ccc(F)cc5)CC4)cc3)c2cc1OC | 93.8 ± 6.7
3 | N#CC[C@H](C1CCCC1)n1cc(-c2ncnc3[nH]ccc23)cn1 | 66.2 ± 4.7
4 | CNC[C@H](O)c1ccc(O)c(O)c1 [Epinephrine Bitartrate] | 106 ± 5.9
5 | COC(=O)C1=C(C#N)NC(C)=C(C(=O)OC(C)C)C1c1cccc([N+](=O)[O-])c1 (stereo not given) [Nilvadipine] | 86 ± 4.2
6 | COc1ccc(C2=N[C@@H](c3ccc(Cl)cc3)[C@@H](c3ccc(Cl)cc3)N2C(=O)N2CCNC(=O)C2)c(OC(C)C)c1 [Nutlin-3] | 88.6 ± 1.8
7 | COc1ccc2c(c1OC)C(=O)O[C@@H]2[C@H]1c2c(cc3c(c2OC)OCO3)CCN1C [Noscapine HCl] | 75.82 ± 0.21
8 | CC(C)(OCc1nn(Cc2ccccc2)c2ccccc12)C(=O)O [Bindarit] | 85.93 ± 0.83
9 | O=c1[nH]c(=O)n(C2CCCO2)cc1F (stereo not given) | 88.2 ± 5.4
10 | Cc1c2oc3c(C)ccc(C(=O)N[C@@H]4C(=O)N[C@H](C(C)C)C(=O)N5CCC[C@H]5C(=O)N(C)CC(=O)N(C)[C@@H](C(C)C)C(=O)O[C@@H]4C)c3nc-2c(C(=O)N[C@@H]2C(=O)N[C@H](C(C)C)C(=O)N3CCC[C@H]3C(=O)N(C)CC(=O)N(C)[C@@H](C(C)C)C(=O)O[C@@H]2C)c(N)c1=O [Actinomycin D] | 40.2 ± 2.1
11 | C#CCC(Cc1cnc2nc(N)nc(N)c2n1)c1ccc(C(=O)N[C@@H](CCC(=O)O)C(=O)O)cc1 (stereo not given in full) [Pralatrexate] | 85 ± 4.1
12 | CC(=O)O[C@H]1C(=O)[C@@]2(C)[C@H]([C@H](OC(=O)c3ccccc3)[C@]3(O)C[C@H](OC(=O)[C@H](O)[C@@H](NC(=O)c4ccccc4)c4ccccc4)C(C)=C1C3(C)C)[C@]1(OC(C)=O)CO[C@@H]1C[C@@H]2O [Paclitaxel] | 53.9 ± 3.3
13 | COc1cc2c(Oc3ccc(NC(=O)C4(C(=O)Nc5ccc(F)cc5)CC4)cc3F)ccnc2cc1OCCCN1CCOCC1 | 7.35 ± 2
14 | CO[C@@]12[C@H](COC(N)=O)C3=C(C(=O)C(C)=C(N)C3=O)N1C[C@@H]1N[C@@H]12 [Mitomycin C] | 41.7 ± 3.7
15 | CO[C@H]1C[C@@H]2CC[C@@H](C)[C@@](O)(O2)C(=O)C(=O)N2CCCC[C@H]2C(=O)O[C@H]([C@H](C)C[C@@H]2CC[C@@H](OC(=O)C(C)(CO)CO)[C@H](OC)C2)CC(=O)[C@H](C)/C=C(\C)[C@@H](O)[C@@H](OC)C(=O)[C@H](C)C[C@H](C)/C=C/C=C/C=C/1C | 52.2 ± 7.9
16 | CO[C@H]1O[C@@H]2O[C@@]3(C)CC[C@H]4[C@H](C)CC[C@@H]([C@H]1C)[C@@]24OO3 [Artemether] | 91.2 ± 4.8
17 | C=CC(=O)Nc1cccc(Nc2nc(Nc3ccc(N4CCN(C(C)=O)CC4)cc3OC)ncc2C(F)(F)F)c1 [Rociletinib (CO-1686, AVL-301)] | 54.97 ± 0.41
18 | O=C(/C=C/c1cccc(S(=O)(=O)Nc2ccccc2)c1)NO [Belinostat (PXD101)] | 26.9 ± 0.53
19 | NC(=O)NO [Hydroxyurea] | 71.3 ± 11
20 | CC(=O)OCC(CCn1cnc2cnc(N)nc21)COC(C)=O [Famciclovir] | 80.4 ± 5.5

Row | SMILES | cell viability [%]
21 | CNC(=O)c1cc(Oc2ccc(NC(=O)Nc3ccc(Cl)c(C(F)(F)F)c3)cc2)ccn1 [Sorafenib] | 64.2 ± 1.6
22 | Cc1ccc(S(=O)(=O)Nc2nc3ccccc3nc2Nc2ccc3nsnc3c2)cc1 [XL147 analog] | 84.5 ± 6
23 | CN(N=O)C(=O)NC1C(O)OC(CO)C(O)C1O (stereo not given) [Streptozotocin (STZ)] | 113 ± 27
24 | Cc1nc(Nc2ncc(C(=O)Nc3c(C)cccc3Cl)s2)cc(N2CCN(CCO)CC2)n1 [Dasatinib] | 55.3 ± 5.5
25 | Nc1ccn([C@@H]2O[C@H](CO)[C@@H](O)C2(F)F)c(=O)n1 [Gemcitabine] | 91 ± 2.9
26 | COc1c2ccoc2cc2oc(=O)ccc12 [Bergapten] | 105 ± 18
27 | CCCCCOC(=O)Nc1nc(=O)n([C@@H]2O[C@H](C)[C@@H](O)[C@H]2O)cc1F [Capecitabine] | 72.9 ± 5.9
28 | CC1(COc2ccc3c(c2)ncn3-c2ccc3cccc(N4CCC(N)CC4)c3n2)COC1 | 26.1 ± 3.3
29 | Oc1ncnc2[nH]ncc12 [Allopurinol] | 86.2 ± 18
30 | CNC(=O)c1ccccc1Sc1ccc2c(/C=C/c3ccccn3)n[nH]c2c1 [Axitinib] | 79.1 ± 4.4
31 | CCC(C)n1ncn(-c2ccc(N3CCN(c4ccc(OCC5COC(Cn6cncn6)(c6ccc(Cl)cc6Cl)O5)cc4)CC3)cc2)c1=O (stereo not given) [Itraconazole] | 77.7 ± 15
32 | Cc1cccc(N(C)C(=S)Oc2ccc3ccccc3c2)c1 [Tolnaftate] | 103 ± 6.7
33 | CC(C)c1nc(CN(C)C(=O)N[C@@H](CCN2CCOCC2)C(=O)N[C@H](CC[C@H](Cc2ccccc2)NC(=O)OCc2cncs2)Cc2ccccc2)cs1 [Cobicistat (GS-9350)] | 61.5 ± 0.43
34 | Cc1ccc(C(=O)Nc2ccc(CN3CCN(C)CC3)c(C(F)(F)F)c2)cc1C#Cc1cnc2cccnn12 | -2.74 ± 0.27
35 | Cc1nc(NC(=O)N2CCC[C@H]2C(N)=O)sc1-c1ccnc(C(C)(C)C(F)(F)F)c1 [Alpelisib] | 92.6 ± 1
36 | CN1c2cc(O)c(N=NC(N)=O)cc2CC1S(=O)(=O)O (stereo not given) [Carbazochrome sodium sulfonate (AC-17)] | 78.6 ± 7.6
37 | O=C1CCC(N2C(=O)c3ccccc3C2=O)C(=O)N1 (stereo not given) [Thalidomide] | 84.4 ± 8.3
38 | CN1CCN(c2ccc(C(=O)Nc3n[nH]c4ccc(Cc5cc(F)cc(F)c5)cc34)c(NC3CCOCC3)c2)CC1 [Entrectinib (RXDX-101)] | 14.7 ± 15
39 | CCCCC1C(=O)N(c2ccccc2)N(c2ccccc2)C1=O [Phenylbutazone] | 72.5 ± 5.7
40 | CC[C@H]1OC(=O)[C@H](C)[C@@H](O[C@H]2C[C@@](C)(OC)[C@@H](O)[C@H](C)O2)[C@H](C)[C@@H](O[C@@H]2O[C@H](C)C[C@H](N(C)C)[C@H]2O)[C@](C)(O)C[C@@H](C)CN(C)[C@H](C)[C@@H](O)[C@]1(C)O [Azithromycin] | 69.4 ± 0.75
